From PubChem BioAssay AID1508600 (Functional Genomics Laboratory (NCATS/FGL), 2020) come the findings set out here.

In all, about 53,000 sequences went through this assay and about 3,700 (7%) were called active. Many of the other results were omitted from the sample, so actives are more common in it than they were. A number with no mark means an inactive call.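 Rule for the calls: active = gene knockdowns whose robust z-score for IL-1 alpha signal is at least 2 or at most -2, so actives lie on both sides; inactive = the rest.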

This experiment is described as follows: Components of the Cytosolic LPS Sensing Pathway: Gene Identification via Genome-wide siRNA Screen.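 Note: robust z of the log signal after scaling to non-targeting control siRNA wells of the plate.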 Particulars: RAW264.7 macrophages, IL-1a HTRF, actives lie on both sides, screened at 100 nM (by protocol), cells primed 5 h with Pam3CSK4 first. In outline:
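Supernatant IL-1a by HTRF from RAW264.7 cells primed with Pam3CSK4 (5 hours) and transfected with LipidA (24 hour) after 48h siRNA knockdown at 100 nM; cell viability checked with CellTiter-Glo.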
Consider GCUGGCUGUUGGAUAAGUGTT against Olfr1112, for which the z-score is 2.45 (active).

For the sequence GGUCUGUGCAAGCAAAUCGTT against Cacng2, the z-score is -0.153.

On to GGUGAAUGGCAUGACCAUATT against Asb9, for which the z-score was 0.49.

For GGCCUGAACUUUUUAUUGATT against Olfr533, the z-score is -2.19 (active).

Take GGGCAAAGCCUUCAACCCUTT against Insl6: the z-score is -0.038.

For GGAAGGCCGCAUACUGAUGTT against Scgn, the z-score is -0.218.

Take GGGUCUAUCAGCUACAUCATT against Acsl6: the z-score is -1.28.

For the sequence GCUUACUGUCCCUUAAGUUTT against Msantd1, the z-score is 2.45 (active).

On to GGAAGAGUUGGAGAAAAUUTT against Tex46, for which the z-score was 2.

With GGAUGUAAAAUGCAGUUUATT against Tmsb4x, the z-score is 0.855.

As for GCAAUACCUCAGAAAAAGUTT against Tmem165, the z-score is -4.14 (active).

GCGCACACCCUACUUGAUUTT against Pcdh20: the z-score is 1.08.

Turning to GGCAUUGAACAAGAAAGAATT against Mef2c, the z-score is -0.94.

For GGCACCCUCAAGAAAGCGUTT against Nol6, the z-score is -1.34.

Regarding GGAGAUCAGCAGUUCAUUUTT against Csprs, the z-score was -1.66.

Consider GGUGUUAAUCCAGUUCAAUTT against Bbs12, for which the z-score was 2.26 (active).

Regarding CCUAAAGUCUCUGAAUCAGTT against Fyb, the z-score was 0.45.

As to CCUAUUACUCAAACACAGATT against Arl5b, the z-score is -0.257.

GGAAUGCUUAGUGAAAUUUTT against Ahctf1: the z-score was 0.481.

As to GGUGAUGAAAUUUAUUGAGTT against Gpn1, the z-score is -0.127.

As to GGCCAUGAUUGUGUUUCAGTT against Tspan8, the z-score was 1.76.

Regarding GCCGUAUGGCAGGUAUUUUTT against Tmem266, the z-score is 3.27 (active).

Take GGGUUGUUUGCUGGUUUGUTT against Tmbim4: the z-score was 0.885.

For GGACAUGUCGGAUGGCUUCTT against P4ha1, the z-score was 0.212.

On to GGAAGUGGAGGAAAAGAAGTT against Pdcd7, for which the z-score was -2.52 (active).

As for GGCACACACUCCCUGACAATT against Cst3, the z-score was -0.863.

In the case of GGAAACUUGAUUAUUUAGGTT against Vrk2, the z-score was 0.915.

Consider GGGCUAAAUUCAUGGGUUCTT against Timp1, for which the z-score is 0.681.

For the sequence GGUUAUGAUGGGACUUCUCTT against Tmem37, the z-score is -1.34.

On to GCUCCAGCUCUGCUUUAAGTT against 4931440P22Rik, for which the z-score is 1.28.

As for CCAUCAAGAUCUCUCAGUATT against A630091E08Rik, the z-score is -1.25.

In the case of GCUUCUAUUUUGGAUGAUGTT against Skint10, the z-score is -1.2.

For the sequence GGGUGAAGAUUCUCUACAATT against Dctn3, the z-score is -0.621.

Take GGAGGACCAUUGUAAGUAGTT against 9930022D16Rik: the z-score is 2.17 (active).

On to CCCAACAAGAGUAUCUAUGTT against Foxh1, for which the z-score is -0.125.

Turning to CCAUCAGGACUCGUGAAUGTT against Fign, the z-score was -2.09 (active).

Turning to GGCUGUUUUUGCCGGUAUCTT against Teddm3, the z-score was 1.58.

For GGACAAUACGGAGAAAGAUTT against Mdfic, the z-score was -0.522.

Consider GCCCAUGUAUCCAAAAGAATT against Cnmd, for which the z-score was -1.59.

On to CCUGCACUACUGGAUUGGATT against Vill, for which the z-score is 0.265.

In the case of GGAUCUGACACACAUGAUCTT against Med16, the z-score was 2.3 (active).

For GGAAAAGGAGGAGAGUUAUTT against Nkapl, the z-score is 0.153.

For CCUUAAAAACUCGAGUAAATT against Gla, the z-score was 0.384.

In the case of CGAGGGUCUGAAAAAUUACTT against Ighg, the z-score was 1.28.

In the case of GGAUUUAGCCAAUCAAUCUTT against Cdc14b, the z-score is -0.872.

As to GGCAUUCGAAGGGACAGAUTT against Arg2, the z-score is -2.06 (active).

On to GGCAUUCAAAAGGUAAAAUTT against Grid2, for which the z-score was -0.515.

Turning to GGUGAAGCAUCAGUGACAATT against Ubxn4, the z-score was 0.734.

GCACGUAGUAAGAUGUUACTT against Cnot9: the z-score was -0.969.

Consider GGAAGCUGCUUUUCUAAAUTT against Il7, for which the z-score was 2.92 (active).

Consider GGAGACAAAGCAUUAUCUATT against Usp33, for which the z-score is -0.366.

For the sequence CCAAGAUUGACAUCAUCCGTT against Pkn1, the z-score is -0.595.

In the case of GGACAUUGACACUACUCCATT against Cyp2c55, the z-score was -0.519.

Consider GCUAUUGGUGCUUCAGUCCTT against Rtel1, for which the z-score is -0.458.

For CGAAUUUUGGAGAUGUAUGTT against Ddias, the z-score was 0.376.

With GGCCAAGACCUCAGAGAUUTT against Apoa2, the z-score is -1.39.

As to GCCGCUAACUAAAGUCAAATT against Aloxe3, the z-score was 1.15.

On to GAGUGAGAAAGCCAGAGACTT against Acaa1a, for which the z-score was 0.188.

Regarding “GCUCCAACAAGGCAUAAAATT against Dis3”, the z-score is -1.71.

On to GCUCCUCCAUCAGUUAGAUTT against Ube2v2, for which the z-score is -1.06.

As for GGUGCGAAGGAAAUUGCACTT against Mrps26, the z-score is 1.

Regarding GCCCGCAUUCUUAUUCGAUTT against Tmem64, the z-score was -1.13.

For GGUCUCAAGUUUUACAUUCTT against Prss35, the z-score was 2.2 (active).

Consider GUCUGAACUUCUUAGCAUCTT against Uchl4, for which the z-score was 0.788.

Consider GGCCAUCACACACAGAAACTT against Pla2g2f, for which the z-score was -0.505.

For the sequence GCUAUAGAUUGGCUUUAUGTT against Depdc1a, the z-score was 0.727.

GGAAUUUGUCAACCGGACCTT against St6galnac6: the z-score was 3.31 (active).

Take GGAUGCUGAGCUUUCUGACTT against Fchsd1: the z-score is 0.476.

GGAAACCUUUUACCUUUAATT against Padi1: the z-score was -0.874.

GGCUGAAAGUGAAGAAACGTT against Srp68: the z-score is -2.11 (active).

Consider GCUGAUCAUCCGUUUCACUTT against Hdc, for which the z-score is -0.227.

On to GCAGGAUUCAAAGAUCUAATT against Kbtbd8, for which the z-score was -0.587.

As to GCUUUAAACUGAGUGAUAATT against Zfp451, the z-score is -0.564.

Consider GGUUGUAAUAGCCUUAGCCTT against Rassf8, for which the z-score was -2.87 (active).

In the case of GCUACUGAACGAGAAUGCCTT against Zc3h12a, the z-score was 0.394.

Take GCAGCAACAUUCUUUGGAUTT against Adk: the z-score is 0.986.

On to GGAUCUUUCUUUUCUCUCUTT against Rab6b, for which the z-score is 0.32.

Consider GGGUUGAUUAAAGUUUAACTT against Gsx2, for which the z-score is 1.4.

Consider GUUUCCUUGUGCUAAUGUUTT against Olfr1199, for which the z-score was 1.15.

As for GGUGUCUUAUGAGCAAUAUTT against Pdcd6, the z-score was -1.12.

As to GCUCAGUUUCUCAUGAAACTT against Tespa1, the z-score is 0.206.

In the case of CCUUACCAAUGUUCAUUUATT against Skint7, the z-score was -0.32.

With GGCUGACUUCGUUUUCAUGTT against Derl3, the z-score is -2.01 (active).

In the case of CCUGGUCAAUCGAUUCAUATT against 5330416C01Rik, the z-score was -0.12.

GGCCUUCUAAAGCUGUGAUTT against 6330403K07Rik: the z-score is -2.7 (active).

On to CGAGCAUGCUGAAAAGACCTT against Steap1, for which the z-score is -0.826.

Turning to CGCACUGGAUAAUAUCAGCTT against Dok5, the z-score is 0.0135.

GGACUUAUUAUGUGAGUGUTT against Ncbp2: the z-score was 0.555.

Regarding CCUAGUACUUCGAAGAAAGTT against Tmem255a, the z-score is -2.62 (active).

For the sequence CGGAAAAUUUGUUCCUGACTT against Rbm12b2, the z-score was 1.44.

CCUACUUACUCCUGUAUAATT against Adam3: the z-score is 1.77.

As for GGGAUAAAGAGCAAAGAAUTT against Trdv2-2, the z-score is -0.466.

Consider GGAGAAAUGGGUAAAAACUTT against Paral1, for which the z-score was 0.296.

In the case of GGGUAUCUGAUUUAUAAGCTT against Mageh1, the z-score is -0.371.

Turning to GGUCAUCUCAGACCUCCUCTT against Pde6a, the z-score is -0.275.

Turning to GGGAAAAUAUCAAGUGUAGTT against Tmem60, the z-score is 0.567.

As to CGAUGUGGACGAGAAGCUATT against Asap2, the z-score is -0.702.

Consider GGAUGGUCACGGAAGUUCUTT against Lmf2, for which the z-score was 2.36 (active).

GCAGAUAAUCUAGCAAAGATT against Agps: the z-score was 0.903.

As for “GGGCUGUGAACACAAGUGUTT against Megf6”, the z-score is 2.02 (active).

Take GGACAGUGUAGUCAAAAAATT against Cx3cr1: the z-score is 0.149.

On to AGCUGACUGUAAAAAAACCTT against Fuom, for which the z-score was 0.19.

In the case of GCUUCCAGUCAGUGGUUACTT against Rara, the z-score was 1.07.

Consider UGUGGUCUUAGAAUCUAGCTT against Tdpoz3, for which the z-score is 4.49 (active).

For the sequence GCGUGAACGUAUUUGUUACTT against Pcdhgc3, the z-score was 0.203.

For GCCUCAUCAAUCCACUGCATT against Mtss2, the z-score was -0.956.

As for GCUUGAUUUUUGACAGAGATT against Mdh1b, the z-score is 1.48.

With CCUUCUAUUCACUUUACCATT against Vmn1r87, the z-score was -0.907.
